What all share (parameters): scale not given: direction of the effect not stated beside the values
The target in assay [1] is Protein translocase subunit SecA (Escherichia coli (strain K12)) (UniProt P10408). Nature of the assay: Assay to Identify E. coli SecA ATPase Inhibitors. It counts as functional. As to conditions: 30 µM.
The target of assay [2] is T1, Ubiquitin-activating enzyme e1, putative (Leishmania donovani (strain BPK282A1)) (UniProt E9BSI1).
T1 sequence (whole entry): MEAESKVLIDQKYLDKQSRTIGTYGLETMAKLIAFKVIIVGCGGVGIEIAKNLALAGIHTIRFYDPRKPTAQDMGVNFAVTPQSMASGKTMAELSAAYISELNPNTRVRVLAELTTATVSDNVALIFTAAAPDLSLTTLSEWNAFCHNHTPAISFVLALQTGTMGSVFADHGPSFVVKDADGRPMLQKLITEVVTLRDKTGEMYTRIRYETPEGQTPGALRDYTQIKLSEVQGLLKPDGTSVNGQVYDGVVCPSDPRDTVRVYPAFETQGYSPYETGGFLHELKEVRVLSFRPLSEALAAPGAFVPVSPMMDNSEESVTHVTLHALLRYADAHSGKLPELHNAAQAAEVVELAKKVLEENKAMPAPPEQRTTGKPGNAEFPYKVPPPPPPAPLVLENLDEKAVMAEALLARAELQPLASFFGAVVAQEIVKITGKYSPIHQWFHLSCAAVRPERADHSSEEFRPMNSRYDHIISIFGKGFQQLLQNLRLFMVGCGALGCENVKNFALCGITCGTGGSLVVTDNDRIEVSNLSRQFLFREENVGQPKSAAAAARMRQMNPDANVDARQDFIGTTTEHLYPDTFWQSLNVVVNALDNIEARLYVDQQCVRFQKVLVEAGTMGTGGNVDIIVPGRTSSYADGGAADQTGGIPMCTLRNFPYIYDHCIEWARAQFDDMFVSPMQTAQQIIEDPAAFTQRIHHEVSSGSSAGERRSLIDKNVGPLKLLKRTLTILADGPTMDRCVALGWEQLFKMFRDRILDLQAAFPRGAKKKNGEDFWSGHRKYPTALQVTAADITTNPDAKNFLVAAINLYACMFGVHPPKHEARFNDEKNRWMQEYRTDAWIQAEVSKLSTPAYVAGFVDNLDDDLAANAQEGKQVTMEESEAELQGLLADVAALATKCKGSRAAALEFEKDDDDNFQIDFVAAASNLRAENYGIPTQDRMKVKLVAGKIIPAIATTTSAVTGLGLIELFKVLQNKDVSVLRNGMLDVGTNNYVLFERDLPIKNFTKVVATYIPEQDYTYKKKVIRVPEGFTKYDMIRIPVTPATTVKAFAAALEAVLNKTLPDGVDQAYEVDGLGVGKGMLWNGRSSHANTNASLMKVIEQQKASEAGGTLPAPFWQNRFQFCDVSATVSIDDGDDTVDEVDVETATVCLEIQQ
Nature of the assay: Leishmania donovani Ubiquitin Activating Enzyme (LdE1). It counts as functional. As to conditions: 30 µM.

Assay [3] addresses Sialic acid-binding Ig-like lectin 9 (Homo sapiens) (UniProt Q9Y336). The assay is described as follows: Hs-Siglec9 ALPHAscreen SOP 20170721. To be noted: 10 µM.
Assay [4] deals with Trypanosoma cruzi. Nature of the assay: Trypanosoma cruzi phosphomannomutase and mannose-1-phosphate guanylyltransferase assay. As to conditions: 10 µM. Format: functional.
For assay [5], the target named is T2, Arginase-2, mitochondrial (Homo sapiens) (UniProt P78540).
T2 sequence (whole entry): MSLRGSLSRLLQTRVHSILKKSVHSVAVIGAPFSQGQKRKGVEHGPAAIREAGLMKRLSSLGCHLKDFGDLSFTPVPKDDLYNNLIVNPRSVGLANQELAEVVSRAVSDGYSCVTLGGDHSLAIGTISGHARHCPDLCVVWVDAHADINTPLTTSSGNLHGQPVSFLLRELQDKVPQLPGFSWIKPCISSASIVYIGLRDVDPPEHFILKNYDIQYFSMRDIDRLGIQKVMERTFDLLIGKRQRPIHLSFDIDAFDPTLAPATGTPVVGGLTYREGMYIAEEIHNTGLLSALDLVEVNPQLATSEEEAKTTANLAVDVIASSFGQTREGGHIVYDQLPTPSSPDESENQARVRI
Nature of the assay: in vitro enzyme assay to detect the production of urea directly proportional to the activity of Arginase II. Further: in the data most compounds retested in dose-response had high values. Format: functional. To be noted: 33.3 µM.

Assay [6] deals with T3, Proteasome subunit beta (Trypanosoma cruzi) (UniProt O96673).
T3 sequence (whole entry): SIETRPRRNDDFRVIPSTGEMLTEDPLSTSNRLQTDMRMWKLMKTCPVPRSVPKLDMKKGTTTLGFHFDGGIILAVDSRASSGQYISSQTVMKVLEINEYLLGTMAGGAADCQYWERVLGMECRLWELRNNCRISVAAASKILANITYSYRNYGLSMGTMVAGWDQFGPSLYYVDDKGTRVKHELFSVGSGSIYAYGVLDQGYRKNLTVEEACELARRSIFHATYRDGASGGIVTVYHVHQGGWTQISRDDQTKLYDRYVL
Nature of the assay: Trypanosoma cruzi proteasome chymotrypsin-like activity (TcProtChymo) assay. Further: in the data most compounds retested in dose-response had high values. Format: functional. As to conditions: 9.37 µM.

Assay [7] is filed under the species Homo sapiens. The assay is described as follows: To identify inhibition of the IFN signalling (Jak-Stat) pathway via expression of an eGFP reporter gene under the control of an IFN-stimulated response element (ISRE) containing MxA promoter. It counts as functional. To be noted: 30 µM. In general terms: Reporter assays use an easily measured gene product as a stand-in for the process of interest.

Assay [8] deals with T4, Tyrosyl-tRNA synthetase, putative (Trypanosoma cruzi (strain CL Brener)) (UniProt Q4DSP6).
T4 sequence (whole entry): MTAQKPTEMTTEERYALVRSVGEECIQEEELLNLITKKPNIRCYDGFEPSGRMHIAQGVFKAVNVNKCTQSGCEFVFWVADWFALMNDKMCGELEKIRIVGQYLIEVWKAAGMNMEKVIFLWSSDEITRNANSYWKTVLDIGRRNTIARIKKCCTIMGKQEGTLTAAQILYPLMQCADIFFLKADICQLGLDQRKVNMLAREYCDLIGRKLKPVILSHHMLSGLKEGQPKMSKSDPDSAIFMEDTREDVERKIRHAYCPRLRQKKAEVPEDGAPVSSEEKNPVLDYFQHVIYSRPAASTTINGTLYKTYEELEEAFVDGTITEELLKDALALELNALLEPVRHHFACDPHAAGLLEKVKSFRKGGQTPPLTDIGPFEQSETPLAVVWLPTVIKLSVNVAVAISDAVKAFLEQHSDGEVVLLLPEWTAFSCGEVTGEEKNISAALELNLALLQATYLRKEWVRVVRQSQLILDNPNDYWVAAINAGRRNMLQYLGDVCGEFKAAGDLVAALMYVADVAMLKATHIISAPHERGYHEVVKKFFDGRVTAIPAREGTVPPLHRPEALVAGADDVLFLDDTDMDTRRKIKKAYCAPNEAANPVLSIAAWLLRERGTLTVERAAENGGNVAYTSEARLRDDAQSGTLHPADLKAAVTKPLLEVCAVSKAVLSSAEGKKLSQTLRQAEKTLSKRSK
The assay is described as follows: Trypanosoma cruzi tyrosyl tRNA synthetase (TcYRS) _High Tyrosine SOP. Further: in the data most compounds retested in dose-response had high values. It counts as functional. To be noted: 30 µM.

In assay [9] the target is T4, Tyrosyl-tRNA synthetase, putative (Trypanosoma cruzi (strain CL Brener)). Nature of the assay: Trypanosoma cruzi tyrosyl tRNA synthetase (TcYRS) SOP. It counts as functional. To be noted: 30 µM.
Assay [10] has as its target Chromo domain-containing protein 1 (Saccharomyces cerevisiae (strain ATCC 204508 / S288c) (Baker's yeast)) (UniProt P32657). The assay is described as follows: ScCHD-1 Enzyme Inhibition Assay. Further: in the data most compounds retested in dose-response had high values. It counts as functional. To be noted: 30 µM.

For some assays here: Measured potencies and affinities stand elsewhere.

Sequence of Chromo domain-containing protein 1 (Saccharomyces cerevisiae (strain ATCC 204508 / S288c) (Baker's yeast)) (P32657 whole entry, the tested form may be a part): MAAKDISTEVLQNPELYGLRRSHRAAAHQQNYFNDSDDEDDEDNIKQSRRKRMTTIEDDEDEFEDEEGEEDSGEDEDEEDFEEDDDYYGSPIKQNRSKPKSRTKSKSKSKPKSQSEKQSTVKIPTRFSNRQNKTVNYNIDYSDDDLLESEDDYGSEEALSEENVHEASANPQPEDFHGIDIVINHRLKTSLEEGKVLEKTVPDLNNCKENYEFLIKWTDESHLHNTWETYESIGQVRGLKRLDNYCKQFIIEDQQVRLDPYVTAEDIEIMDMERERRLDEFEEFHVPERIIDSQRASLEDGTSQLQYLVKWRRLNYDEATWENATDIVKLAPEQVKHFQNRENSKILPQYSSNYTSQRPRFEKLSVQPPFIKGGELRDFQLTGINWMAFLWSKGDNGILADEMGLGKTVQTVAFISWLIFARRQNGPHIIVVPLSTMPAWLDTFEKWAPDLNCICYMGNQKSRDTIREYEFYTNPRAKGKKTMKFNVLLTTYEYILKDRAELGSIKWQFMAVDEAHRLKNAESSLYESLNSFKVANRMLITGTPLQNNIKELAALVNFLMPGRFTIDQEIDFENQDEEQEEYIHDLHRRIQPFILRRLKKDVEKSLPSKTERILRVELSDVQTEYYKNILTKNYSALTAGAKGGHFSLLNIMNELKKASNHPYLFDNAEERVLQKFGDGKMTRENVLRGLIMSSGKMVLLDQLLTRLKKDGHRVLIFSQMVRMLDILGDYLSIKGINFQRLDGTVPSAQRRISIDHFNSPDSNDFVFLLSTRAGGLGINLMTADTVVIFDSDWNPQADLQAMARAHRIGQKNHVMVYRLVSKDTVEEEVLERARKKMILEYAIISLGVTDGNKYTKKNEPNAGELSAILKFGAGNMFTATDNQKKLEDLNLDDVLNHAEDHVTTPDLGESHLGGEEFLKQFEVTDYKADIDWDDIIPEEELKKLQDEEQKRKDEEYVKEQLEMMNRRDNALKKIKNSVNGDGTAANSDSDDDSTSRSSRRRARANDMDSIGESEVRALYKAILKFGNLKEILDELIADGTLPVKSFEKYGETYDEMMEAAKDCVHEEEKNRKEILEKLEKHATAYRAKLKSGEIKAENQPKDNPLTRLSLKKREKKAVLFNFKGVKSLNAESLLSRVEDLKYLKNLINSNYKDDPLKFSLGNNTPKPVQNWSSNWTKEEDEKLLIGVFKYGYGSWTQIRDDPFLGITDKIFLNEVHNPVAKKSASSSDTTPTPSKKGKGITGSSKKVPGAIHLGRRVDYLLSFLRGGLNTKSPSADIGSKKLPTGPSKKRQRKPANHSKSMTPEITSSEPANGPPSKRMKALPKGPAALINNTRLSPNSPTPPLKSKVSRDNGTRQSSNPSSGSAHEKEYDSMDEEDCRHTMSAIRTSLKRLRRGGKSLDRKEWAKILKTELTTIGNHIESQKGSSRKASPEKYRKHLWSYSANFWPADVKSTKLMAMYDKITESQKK
Sequence of Protein translocase subunit SecA (Escherichia coli (strain K12)) (P10408 whole entry): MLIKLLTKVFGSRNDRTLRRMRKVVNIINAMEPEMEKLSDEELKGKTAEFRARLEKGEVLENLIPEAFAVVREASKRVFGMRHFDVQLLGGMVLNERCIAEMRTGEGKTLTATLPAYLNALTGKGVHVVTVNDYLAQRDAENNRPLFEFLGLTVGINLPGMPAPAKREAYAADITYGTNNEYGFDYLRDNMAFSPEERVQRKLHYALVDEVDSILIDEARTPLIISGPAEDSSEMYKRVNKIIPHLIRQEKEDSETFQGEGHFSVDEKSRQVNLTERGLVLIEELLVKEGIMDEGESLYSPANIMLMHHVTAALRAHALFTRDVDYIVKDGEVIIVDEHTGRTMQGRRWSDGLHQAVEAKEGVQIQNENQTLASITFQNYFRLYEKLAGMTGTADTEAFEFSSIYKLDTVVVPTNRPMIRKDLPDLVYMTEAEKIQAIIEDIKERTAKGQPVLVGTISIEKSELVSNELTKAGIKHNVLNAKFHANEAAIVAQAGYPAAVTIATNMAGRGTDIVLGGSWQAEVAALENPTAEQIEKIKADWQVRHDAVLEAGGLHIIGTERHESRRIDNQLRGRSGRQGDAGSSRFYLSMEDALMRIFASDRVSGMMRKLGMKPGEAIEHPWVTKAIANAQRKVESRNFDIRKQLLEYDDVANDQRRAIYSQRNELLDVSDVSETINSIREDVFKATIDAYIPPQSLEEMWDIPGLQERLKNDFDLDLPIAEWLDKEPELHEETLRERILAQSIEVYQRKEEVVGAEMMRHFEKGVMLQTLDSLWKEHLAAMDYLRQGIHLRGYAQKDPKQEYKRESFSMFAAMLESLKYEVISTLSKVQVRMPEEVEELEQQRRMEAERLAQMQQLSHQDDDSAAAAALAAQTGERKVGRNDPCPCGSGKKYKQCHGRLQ
Sequence of Sialic acid-binding Ig-like lectin 9 (Homo sapiens) (Q9Y336 whole entry): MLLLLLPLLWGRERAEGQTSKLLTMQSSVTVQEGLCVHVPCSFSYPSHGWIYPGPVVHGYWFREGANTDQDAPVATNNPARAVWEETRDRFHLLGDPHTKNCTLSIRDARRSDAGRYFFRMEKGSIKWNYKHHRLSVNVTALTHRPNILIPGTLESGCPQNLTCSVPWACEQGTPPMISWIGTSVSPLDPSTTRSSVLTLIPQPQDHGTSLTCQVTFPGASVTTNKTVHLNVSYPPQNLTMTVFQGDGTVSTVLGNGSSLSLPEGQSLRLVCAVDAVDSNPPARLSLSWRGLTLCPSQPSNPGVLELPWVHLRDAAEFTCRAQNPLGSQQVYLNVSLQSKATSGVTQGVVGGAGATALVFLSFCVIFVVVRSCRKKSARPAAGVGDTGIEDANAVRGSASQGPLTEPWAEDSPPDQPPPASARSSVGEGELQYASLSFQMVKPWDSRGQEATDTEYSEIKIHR

Regarding `CCC(=O)N1CCCC1c1nccnc1Nc1nc(C)cc(C)n1` (stereo not given), the Percent Effect is -0.0687% in assay [1]; 14.7% in assay [2]; 0.282% in assay [3]; 0.789% in assay [4]; 2.21% in assay [5]; 15.8% in assay [6]. In addition, the Percent Effect was 6.52% in assay [7], 2.12% in assay [8], 7.5% in [9] and -21.6% in [10].

As for `COc1ccc(CN2CCC3(CC2)CCN(CC(C)C)C3=O)cc1`, the Percent Effect in assay [1] was -1.79%; in assay [2], -1.3%; in assay [3], -0.794%; in assay [4] it was -0.75%; in assay [5], -3.2%; in assay [6], -0.601%. The Percent Effect in [7] is 6.85%; in [8], 0.966%; in [9], 0%; in assay [10], -5.19%.

`COC(=O)c1cccn1C1CCN(CC(=O)NC2CCCCC2)CC1`: the Percent Effect in assay [1] was -0.883%; in assay [2], 15.6%; in [3] it was 8.78%; in assay [4], -1.31%; in [5], 3.07%; in assay [6], 13.5%. Also, the Percent Effect in [7] is 2.4%; in assay [8] it was 9.8%; in assay [9], 21.2%; in assay [10], -5.06%.

With `CCc1[nH]ncc1C(=O)N1CCCC(n2nc(C)nc2C)C1` (stereo not given), the Percent Effect in assay [1] is -6.31%; in assay [2], 2.56%; in assay [3], -8.9%; in [4], 11.9%; in assay [5], -1.23%; in assay [6], 2.82%. The Percent Effect is 7.13% in assay [7], 0.478% in assay [8], 8.43% in assay [9] and -10.4% in [10].

As for `Cc1cnn(CC2CCCN2CC(=O)Nc2cc(C(C)(C)C)no2)c1` (stereo not given), the Percent Effect is -3.74% in assay [1]; 13% in assay [2]; 2.37% in assay [3]; 3.73% in assay [4]; -0.615% in assay [5]; 6.84% in assay [6]. Moreover, the Percent Effect in assay [7] was 2.79%; in [8], 7.84%; in assay [9] it was 28.2%; in assay [10], -8.5%.

As for `O=C(NCCCNc1ccccc1)c1scnc1Cl`, the Percent Effect is -4.57% in assay [1]; 13.3% in assay [2]; -2.42% in assay [3]; -3.61% in [4]; 0.444% in assay [5]; 8.06% in [6]. Further, the Percent Effect in assay [7] is 24.4%; in assay [8], 3.68%; in assay [9] it was 12.8%; in [10], -10.6%.

Turning to `Cc1ncoc1C(=O)N1CCn2c(COCC3CC3)cnc2C1C` (stereo not given), the Percent Effect is -6.41% in assay [1]; 9.09% in assay [2]; -3.19% in assay [3]; 0.487% in assay [4]; -0.81% in assay [5]; 10.2% in assay [6]. The Percent Effect is -4.92% in assay [7], 7.89% in [8], 12.8% in assay [9] and -2.4% in assay [10].

With `CCOC1COC2(CCN(S(=O)(=O)c3cccc(F)c3)CC2)C1` (stereo not given), the Percent Effect in assay [1] was -2.48%; in [2] it was 6.49%; in [3], -0.342%; in [4], -7.3%; in [5], 6.07%; in [6], 19.9%. For the same molecule, the Percent Effect was -2.83% in assay [7], 6.84% in assay [8], 7.69% in [9] and -3.54% in assay [10].

Take `CCOCC1CC2(CCN(C(=O)c3ccccn3)CC2)CO1` (stereo not given): the Percent Effect was -5.71% in [1]; -1.3% in [2]; 4.48% in assay [3]; -0.876% in [4]; -3.64% in assay [5]; 9.44% in assay [6]. In addition, the Percent Effect in [7] was -3.04%; in assay [8] it was 1.58%; in assay [9], 2.56%; in [10], -2.76%.

As to `CCc1ccsc1C(=O)N1CCN(C(=O)CC(F)(F)F)CC1`, the Percent Effect in assay [1] was found to be 2.23%; in assay [2], 18.2%; in assay [3], 11.7%; in [4], 1.68%; in assay [5] it was 1.02%; in assay [6] it was 10.5%. The Percent Effect in [7] was -19.1%; in assay [8] it was 6.86%; in assay [9], 23.5%; in assay [10], -4.02%.

On to `Cc1cnn(CC2CCCN2C(=O)c2cc3c(F)cccc3[nH]2)c1` (stereo not given), for which the Percent Effect in assay [1] is -2.09%; in assay [2], 5.2%; in assay [3], 8.2%; in assay [4], -5.6%; in assay [5], -2.66%; in assay [6], 2.81%. Besides, the Percent Effect was 26.7% in [7], 1.96% in assay [8], 11.8% in assay [9] and -1.7% in assay [10].
